We go through seven sequences from the supplement of paper PMC6555819.

Holding throughout (assay): PBM binding z-score (relative to random genomic background probes); higher = stronger binding; sequences stand for … in GC…GCGATTGACAGCGTAGAATGAAGG
In assay [1] the test system is FXR:RXRa (NR concentration 270 nM, RXRa partner concentration 90 nM). A digest of the protocol: (§1)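 Custom Agilent 4×180K protein-binding microarrays carried double-stranded probes, each with a 34-nt variable region. These regions held direct-repeat seeds, single-nucleotide variants, half-site ablations and random human genomic background sequences. Ligand-free nuclear receptor dimers were incubated on the arrays for 1 h, antibodies against each partner (one per run) detected binding, and scanned fluorescence was regression-normalized. Binding z-scores take the random background probes as reference.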

Assay [2] deals with LXRa:RXRa (NR concentration 270 nM, RXRa partner concentration 90 nM). An outline of the steps:
as §1

Assay [3] relates to LXRa homodimer (NR concentration 270 nM). An outline of the steps: as §1
Assay [4] deals with LXRb:RXRa (NR concentration 270 nM, RXRa partner concentration 90 nM). An outline of the steps:
as §1

Assay [5] deals with LXRb homodimer (NR concentration 270 nM). An outline of the steps:
as §1

Assay [6] has as its system PPARg:RXRa (NR concentration 180 nM, RXRa partner concentration 90 nM). A digest of the protocol: as §1
Assay [7] has as its system PPARg:RXRa 270nM:90nM, anti-RXR (NR concentration 270 nM, RXRa partner concentration 90 nM). A digest of the protocol: as §1
The subject of assay [8] is PPARg:RXRa 30nM:10nM, anti-RXR (NR concentration 30 nM, RXRa partner concentration 10 nM). A digest of the protocol:
as §1

Assay [9] deals with PPARg:RXRa 90nM:30nM, anti-RXR (NR concentration 90 nM, RXRa partner concentration 30 nM). A digest of the protocol:
as §1

Assay [10] has as its system PPARg:RXRa DBDmut IVT, anti-RXR (DBD mutation: RXRa K156A/R161A, NR concentration 270 nM, RXRa partner concentration 90 nM). A digest of the protocol:
as §1

For assay [11], the system named is PPARg:RXRa IVT, anti-PPARg (NR concentration 270 nM, RXRa partner concentration 90 nM). A digest of the protocol:
as §1

Assay [12] deals with PPARg DBDmut:RXRa IVT, anti-PPARg (DBD mutation: PPARg1 K132A/R137A, NR concentration 270 nM, RXRa partner concentration 90 nM). An outline of the steps:
as §1

Assay [13] has as its system PPARg DBDmut IVT, anti-PPARg (DBD mutation: PPARg1 K132A/R137A, NR concentration 270 nM). A digest of the protocol: as §1
Assay [14] has as its system PPARg homodimer (NR concentration 180 nM). A digest of the protocol:
as §1

Assay [15] relates to PXR:RXRa (NR concentration 270 nM, RXRa partner concentration 90 nM). An outline of the steps: as §1
Assay [16] has as its system PXR homodimer (NR concentration 270 nM). A digest of the protocol:
as §1

Assay [17] has as its system RARa:RXR (NR concentration 270 nM, RXRa partner concentration 90 nM). A digest of the protocol:
as §1

The subject of assay [18] is RARa homodimer (NR concentration 270 nM). A digest of the protocol: as §1
Assay [19] has as its system RARb:RXRa (NR concentration 270 nM, RXRa partner concentration 90 nM). An outline of the steps:
as §1

TAGCCTAGGTCATTGGACCAGTATAGTACGCATC: the PBM binding z-score turned out to be 4.61 in assay [1]; 3.73 in [2]; 1.02 in assay [3]; 2.36 in [4]; 0.187 in assay [5]; 2.88 in assay [6]. Besides, the PBM binding z-score in assay [7] was 3.16; in assay [8], 1.04; in [9] it was 2.07; in [10], 1.74; in assay [11], 3.17; in assay [12], 0.686. Besides, the PBM binding z-score in [13] is -0.0362; in assay [14] it was 1.31; in assay [15] it was 1.66; in assay [16], -0.324; in [17], 2.35; in [18] it was -0.143. This sequence had a PBM binding z-score in [19] of 3.65.
In the case of TCTGCTAGGTCAACGATGGTCAGCGAATCTGCTA, the PBM binding z-score in assay [1] was 3.19; in assay [2], 2.8; in assay [3], -0.293; in [4], 1.24; in [5], -0.382; in assay [6], 2.51. Also, the PBM binding z-score was 3.03 in [7]; 1.79 in [8]; 2.4 in assay [9]; 4.02 in [10]; 4.01 in assay [11]; 0.33 in assay [12]. Moreover, the PBM binding z-score in assay [13] is -0.3; in assay [14], 0.458; in assay [15], 1.44; in assay [16] it was -0.999; in [17] it was 2.26; in assay [18], -0.808. For the same sequence, the PBM binding z-score in [19] was 4.11.
As for CAAACTAGGTCACCGGAAGGTCATAGTCCGCATG, the PBM binding z-score in assay [1] was 6.02; in assay [2] it was 5.59; in assay [3] it was 4.48; in assay [4], 4.88; in assay [5], 0.927; in assay [6], 9.71. The PBM binding z-score in assay [7] amounted to 7.81; in [8], 6.11; in [9] it was 7.67; in assay [10], 8.59; in assay [11], 9.21; in assay [12], 4.3. Moreover, the PBM binding z-score in assay [13] stood at 3.06; in assay [14] it was 4.74; in assay [15], 5.48; in [16], 1.67; in assay [17], 6.36; in [18] it was 1.54. Further, the PBM binding z-score in [19] was determined as 5.66.
On to TAGCCTAGGTTATGCGGGCCAGTATAGTGTCGGC, for which the PBM binding z-score in assay [1] is -0.487; in assay [2] it was -0.497; in assay [3], -0.618; in assay [4] it was -0.71; in [5], -1.29; in assay [6] it was 0.00764. Besides, the PBM binding z-score in assay [7] was -0.446; in assay [8] it was -0.658; in [9], -0.569; in [10], 0.00744; in assay [11], 0.945; in assay [12], -0.658. In addition, the PBM binding z-score in [13] was -0.513; in [14] it was -0.501; in assay [15], -0.511; in assay [16], -0.854; in assay [17] it was -0.208; in assay [18] it was -1.25. In assay [19], this sequence gave a PBM binding z-score of 0.558.
With CGTCCAAGCTCAGCAGGTCAGTGAAAGCGACGTG, the PBM binding z-score in [1] was -0.394; in [2], -0.404; in assay [3] it was -0.449; in assay [4] it was 0.048; in [5] it was -1.03; in assay [6], -0.464. Moreover, the PBM binding z-score in [7] is -0.756; in [8], -1.14; in [9], -0.879; in [10], -0.243; in assay [11] it was -0.249; in assay [12], -0.634. The PBM binding z-score in [13] is -0.872; in assay [14], -0.131; in assay [15] it was 0.0588; in [16], -0.688; in [17], 0.234; in [18] it was -0.706. The PBM binding z-score in [19] turned out to be 1.45.
Take GATACGGGGTCAGCTAGAGGCCAGAGTATGGAAA: the PBM binding z-score in assay [1] is 7.6; in [2] it was 5.46; in assay [3], -0.127; in [4] it was 5.17; in assay [5], 0.715; in assay [6], 7.74. Moreover, the PBM binding z-score in [7] was determined as 7.16; in assay [8], 3.25; in assay [9], 5.78; in assay [10], 3.12; in assay [11], 4.66; in assay [12], 1.44. Also, the PBM binding z-score is 0.481 in assay [13]; 4.42 in [14]; 5.75 in [15]; 0.6 in [16]; 6.84 in assay [17]; 0.888 in [18]. Besides, the PBM binding z-score in assay [19] was found to be 5.15.
In the case of GATTACGGGTCAAAGGTTATAGCATGAATAGAAT, the PBM binding z-score stood at 7.94 in assay [1]; 6.17 in assay [2]; 1.25 in assay [3]; 6.01 in assay [4]; 0.564 in assay [5]; 11.8 in [6]. Also, the PBM binding z-score in assay [7] stood at 9.6; in assay [8] it was 10.5; in assay [9], 11.3; in assay [10], 5.21; in assay [11], 6.61; in [12], 1.49. In addition, the PBM binding z-score in assay [13] was 3.11; in assay [14] it was 2.97; in assay [15] it was 6.03; in assay [16] it was 0.645; in [17] it was 8.43; in assay [18] it was 1.34. In assay [19], the PBM binding z-score was 4.69.
